# Laboratory results published in PubChem BioAssay (NCATS).
# Inconclusive results are not listed. Where a call stands in place of a potency, no number is given. Unmarked numbers belong to inactive results. Active and inactive are the calls of the source. Calls come from the whole dose curve; as a rule, active = well fitted curve in the direction sought with a large enough effect; inconclusive = small, poorly fitted or top-dose-only effect, or another doubt; inactive = no such curve, though single readings can be large; an effect the other way counts as inactive or inconclusive.
# Tests used:
# [1] = target: Rap guanine nucleotide exchange factor 3 (Homo sapiens) (UniProt O95398); assay: Confirmatory qHTS for antagonist of cAMP-regulated guanine nucleotide exchange factor 3 (EPAC1) (AID 1645880); note: nearly all actives have a fitted effect of over 55% in size; note: potency is the fitted concentration of half-maximal effect
# Outline: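 Nucleotide exchange uses 100 nM EPAC1, 250 nM RAP1B-BODIPY-GDP and 50 uM GDP, with compounds in a concentration-titration series. After 5 min at room temperature, fluorescence (480 nm ex/540 nm em) is read every 5 min for 30 min. Data are normalized to control ATA and DMSO.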
# [2] = target: Rap guanine nucleotide exchange factor 3 (Homo sapiens) (UniProt O95398); assay: Confirmatory qHTS for agonist of cAMP-regulated guanine nucleotide exchange factor 3 (EPAC1) (AID 1645881);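 note: EPAC1 catalysed release of BODIPY-GDP from Rap1B seen as fluorescence loss; nearly all actives have a fitted effect of over 75% in size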
# [3] = target: Rap guanine nucleotide exchange factor 4 (Homo sapiens) (UniProt Q8WZA2); assay: Confirmatory qHTS for agonist of cAMP-regulated guanine nucleotide exchange factor 4 (EPAC2) (AID 1645884);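 note: nucleotide exchange releases bodipy-GDP from Rap1 and this lowers its fluorescence; nearly all actives have a fitted effect of over 65% in size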
# [4] = target: Rap guanine nucleotide exchange factor 4 (Homo sapiens) (UniProt Q8WZA2); assay: Confirmatory qHTS for antagonist of cAMP-regulated guanine nucleotide exchange factor 4 (EPAC2) (AID 1645885); note: nearly all actives have a fitted effect of over 25% in size; note: potency is the fitted concentration of half-maximal effect
# [5] = target: Rap guanine nucleotide exchange factor 3 (Homo sapiens) (UniProt O95398); assay: Counterscreen qHTS for antagonist of cAMP-regulated guanine nucleotide exchange factor 3 (EPAC1) (AID 1645888);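 note: fluorescence loss as bound BODIPY-GDP is released from Rap1B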
# Outline: (§1)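 Rap1B-BODIPY-GDP 250 nM + GDP 50 uM; cpds 7-pt, final 9.74 nM–152 uM (activator mode) or from 7.32 nM upwards (inhibitor mode); RT; FI 480/540 nm at 5 and 30 min, then ± cAMP, reread.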
# [6] = target: Rap guanine nucleotide exchange factor 3 (Homo sapiens) (UniProt O95398); assay: Counterscreen qHTS for agonist of cAMP-regulated guanine nucleotide exchange factor 3 (EPAC1) (AID 1645889); note: nearly all actives have a fitted effect of over 40% in size
# Outline: as §1
# Sequence of Rap guanine nucleotide exchange factor 4 (Homo sapiens) (Q8WZA2 whole entry, looked up): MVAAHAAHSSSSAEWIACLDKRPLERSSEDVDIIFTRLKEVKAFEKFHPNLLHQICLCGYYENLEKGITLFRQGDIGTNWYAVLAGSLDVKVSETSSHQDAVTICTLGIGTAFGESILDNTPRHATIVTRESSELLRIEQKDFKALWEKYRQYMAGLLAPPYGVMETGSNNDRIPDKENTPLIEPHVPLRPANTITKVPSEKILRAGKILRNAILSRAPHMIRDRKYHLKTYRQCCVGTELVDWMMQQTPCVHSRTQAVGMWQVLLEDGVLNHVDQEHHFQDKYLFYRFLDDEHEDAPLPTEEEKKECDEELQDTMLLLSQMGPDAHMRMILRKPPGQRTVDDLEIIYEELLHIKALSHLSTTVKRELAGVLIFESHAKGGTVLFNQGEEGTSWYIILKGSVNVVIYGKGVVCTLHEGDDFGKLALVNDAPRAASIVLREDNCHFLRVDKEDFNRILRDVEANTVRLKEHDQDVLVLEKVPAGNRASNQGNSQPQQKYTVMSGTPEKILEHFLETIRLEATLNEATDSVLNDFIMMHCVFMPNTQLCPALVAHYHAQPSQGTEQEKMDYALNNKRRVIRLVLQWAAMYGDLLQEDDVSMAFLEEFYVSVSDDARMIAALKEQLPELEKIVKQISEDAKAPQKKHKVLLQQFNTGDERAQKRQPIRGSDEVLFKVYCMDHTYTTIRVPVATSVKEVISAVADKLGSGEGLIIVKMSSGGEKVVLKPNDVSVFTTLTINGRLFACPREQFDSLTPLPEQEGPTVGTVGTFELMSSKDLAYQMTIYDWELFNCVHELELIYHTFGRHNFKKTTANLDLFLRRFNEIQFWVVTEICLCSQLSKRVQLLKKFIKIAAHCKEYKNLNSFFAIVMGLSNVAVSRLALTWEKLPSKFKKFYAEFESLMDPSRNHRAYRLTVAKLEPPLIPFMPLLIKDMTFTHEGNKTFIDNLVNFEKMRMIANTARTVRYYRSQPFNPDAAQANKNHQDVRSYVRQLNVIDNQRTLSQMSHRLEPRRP
# Sequence of Rap guanine nucleotide exchange factor 3 (Homo sapiens) (O95398 whole entry, looked up): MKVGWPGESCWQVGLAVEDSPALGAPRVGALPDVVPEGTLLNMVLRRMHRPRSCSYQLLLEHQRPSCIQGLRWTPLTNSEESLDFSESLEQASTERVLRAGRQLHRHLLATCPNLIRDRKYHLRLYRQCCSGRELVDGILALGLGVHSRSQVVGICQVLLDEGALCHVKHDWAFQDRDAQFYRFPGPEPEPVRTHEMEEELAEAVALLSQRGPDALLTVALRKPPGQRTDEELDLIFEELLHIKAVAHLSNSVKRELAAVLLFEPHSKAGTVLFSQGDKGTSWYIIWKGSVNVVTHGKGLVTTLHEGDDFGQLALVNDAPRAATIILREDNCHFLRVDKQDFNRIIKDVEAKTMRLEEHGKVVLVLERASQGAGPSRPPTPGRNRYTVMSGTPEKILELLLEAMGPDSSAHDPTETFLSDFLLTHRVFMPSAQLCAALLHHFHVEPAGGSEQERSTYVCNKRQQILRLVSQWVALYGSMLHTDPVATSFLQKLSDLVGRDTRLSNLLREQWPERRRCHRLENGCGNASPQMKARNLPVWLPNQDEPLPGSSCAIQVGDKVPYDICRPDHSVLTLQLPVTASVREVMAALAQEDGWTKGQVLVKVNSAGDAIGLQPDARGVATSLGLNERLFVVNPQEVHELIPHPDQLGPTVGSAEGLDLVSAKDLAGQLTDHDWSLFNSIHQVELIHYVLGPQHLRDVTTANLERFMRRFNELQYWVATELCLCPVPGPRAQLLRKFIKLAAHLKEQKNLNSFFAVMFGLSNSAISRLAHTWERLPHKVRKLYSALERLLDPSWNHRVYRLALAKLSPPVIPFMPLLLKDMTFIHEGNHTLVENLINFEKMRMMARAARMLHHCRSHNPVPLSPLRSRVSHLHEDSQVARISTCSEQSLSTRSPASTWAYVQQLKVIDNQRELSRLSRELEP
Compound,Potency [1],Potency [2],Potency [3],Potency [4],Potency [5],Potency [6],activation [3],"activity change, negative = inhibition [5]",activation [6]
COc1ccccc1N1CCN(c2ncnc3onc(-c4ccc(F)cc4)c23)CC1,inactive,inactive,inactive,inactive,inactive,inactive,,,
C=CCOc1ccc(C(c2c(C(=O)O)[nH]c3ccccc23)c2c(C(=O)O)[nH]c3ccccc23)cc1,33.8 µM (active),inactive,inactive,inactive,inactive,inactive,,,
COc1ccc(N2CCN(C(=O)COC(=O)COc3cc(C)cc(C)c3)CC2)cc1,inactive,inactive,,inactive,,,"0.676% [at 17.1 µM, percent relative to cAMP agonist control]",-19.2% [at 30.8 µM],-0.0753% [at 30.8 µM]
CCOC(=O)CN1C(=O)c2ccccc2Sc2ncccc21,inactive,inactive,,inactive,inactive,inactive,"0% [at 17.1 µM, percent relative to cAMP agonist control]",,
O=C(CCNC(=O)c1ccc(Br)cc1)Nc1ccccc1N1CCOCC1,inactive,inactive,inactive,inactive,inactive,inactive,,,
C=CCc1cc(/C=C/c2nc(O)c([N+](=O)[O-])c(=O)[nH]2)cc(OC)c1O,33.8 µM (active),inactive,inactive,inactive,inactive,inactive,,,
O=C1CC(Cc2ccccc2)C(=O)N1CCc1ccc2c(c1)OCO2 (configuration not stated),inactive,inactive,,inactive,,,"2.14% [at 17.1 µM, percent relative to cAMP agonist control]",-4.71% [at 30.8 µM],1.4% [at 30.8 µM]
CCOC(=O)c1sc2nc(-c3ccco3)c3c(c2c1N)CC(C)(C)OC3,44.7 µM (active),inactive,,inactive,,,"7.15% [at 17.1 µM, percent relative to cAMP agonist control]",-5.49% [at 30.8 µM],25.5% [at 30.8 µM]
CCOC(=O)c1oc2ccccc2c1CN1CCN(C(=O)c2ccccc2)CC1,inactive,inactive,inactive,inactive,inactive,inactive,,,
O=C(Nc1cccc(Cl)c1)OC1CCCCc2cccnc21 (configuration not stated),inactive,inactive,,inactive,,,"5.07% [at 17.1 µM, percent relative to cAMP agonist control]",-21.2% [at 30.8 µM],25.6% [at 30.8 µM]
COc1cc2c(cc1OC)C(c1ccccc1Cl)N(C)CC2 (configuration not stated),inactive,inactive,,inactive,,,"2.32% [at 17.1 µM, percent relative to cAMP agonist control]",3.04% [at 30.8 µM],9.1% [at 30.8 µM]
COc1cccc(/C(=N/O)C2CC2c2ccc(Cl)cc2)c1 (configuration not stated),inactive,inactive,,inactive,,,"1.73% [at 17.1 µM, percent relative to cAMP agonist control]",-11.7% [at 30.8 µM],9.41% [at 30.8 µM]
Cc1ccc(C(C)C)cc1OCC(=O)NC1CCCCCCC1,inactive,inactive,,inactive,,,"-1.54% [at 17.1 µM, percent relative to cAMP agonist control]",-15.5% [at 30.8 µM],-2.78% [at 30.8 µM]
O=C1c2ccccc2C(=O)N1c1nc(-c2cccs2)cs1,4.78 µM (active),inactive,inactive,60.1 µM (active),inactive,inactive,,,
CCCS(=O)(=O)N1CCC(C(=O)NCCN2CCCC2)CC1,inactive,inactive,,inactive,,,"10.1% [at 17.1 µM, percent relative to cAMP agonist control]",-10.8% [at 30.8 µM],25.6% [at 30.8 µM]
CCOC(=O)N1CCN(S(=O)(=O)c2cc(-c3nn4c(C)nnc4c4ccccc34)ccc2C)CC1,inactive,inactive,inactive,inactive,inactive,inactive,,,

Compound,Potency [1],Potency [2],Potency [3],Potency [4],Potency [5],Potency [6],activation [3],"activity change, negative = inhibition [5]",activation [6]
Cc1ccc(-c2csc(N=C(N)N)n2)cc1,inactive,inactive,,inactive,,,"2.77% [at 17.1 µM, percent relative to cAMP agonist control]",-10% [at 30.8 µM],9.63% [at 30.8 µM]
c1ccc2c(c1)oc1c(-c3ccc4nccn4c3)cccc12,inactive,inactive,,inactive,,,"0% [at 17.1 µM, percent relative to cAMP agonist control]",-16.8% [at 30.8 µM],14.4% [at 30.8 µM]
NS(=O)(=O)c1ccc(CCNC(=O)c2ccc3nccnc3c2)cc1,47.8 µM (active),inactive,inactive,inactive,inactive,inactive,,,
COc1ccccc1/C=C1\SC(=S)N(NS(=O)(=O)c2ccc(C)cc2)C1=O,12.6 µM (active),inactive,,inactive,,,"1.14% [at 17.1 µM, percent relative to cAMP agonist control]",2.6% [at 30.8 µM],-16.6% [at 30.8 µM]
CCOC(=O)C1=C(C)OC(N)=C(C#N)C1c1ccc(OC)c(CSc2ccccn2)c1 (configuration not stated),inactive,inactive,,inactive,,,"7.18% [at 17.1 µM, percent relative to cAMP agonist control]",-6.88% [at 30.8 µM],28.3% [at 30.8 µM]
COc1ccc(S(=O)(=O)CC(=O)c2cc3cc(Br)ccc3oc2=O)cc1,50.1 µM (active),inactive,,inactive,,,"-4.99% [at 17.1 µM, percent relative to cAMP agonist control]",-4.76% [at 30.8 µM],7.34% [at 30.8 µM]
Cc1ccc(C(=O)O/N=C(\c2ccccc2)c2cccnc2)cc1,inactive,inactive,,inactive,,,"-3.55% [at 17.1 µM, percent relative to cAMP agonist control]",3.07% [at 30.8 µM],8.08% [at 30.8 µM]
CCOC(=O)c1ccccc1NC(=O)CSc1nccn1Cc1ccco1,inactive,inactive,inactive,inactive,inactive,inactive,,,
COc1ccc(C=NNc2ccc([N+](=O)[O-])cc2S(=O)(=O)Nc2ccccc2C(=O)O)cc1OC,25.1 µM (active),inactive,,inactive,,,"-2.2% [at 17.1 µM, percent relative to cAMP agonist control]",-11.2% [at 30.8 µM],21.9% [at 30.8 µM]
N=C1/C(=C\c2ccc(OC(=O)c3ccccc3Cl)cc2)C(=O)N=C2SC(N3CCOCC3)=NN12,19 µM (active),inactive,inactive,inactive,inactive,inactive,,,
O=C(OCc1c(-c2ccccc2)ncc2ccccc12)c1ccccc1C(F)(F)F,inactive,inactive,inactive,inactive,inactive,inactive,,,
COc1cc(/C=C2\SC(=O)NC2=O)ccc1Oc1ccc([N+](=O)[O-])cc1[N+](=O)[O-],42.6 µM (active),inactive,inactive,inactive,inactive,inactive,,,
COc1ccc(C(=O)N2CCc3cc(OC)c(OC)cc3C2c2ccc(OC)c(OC)c2)cc1 (configuration not stated),inactive,inactive,,inactive,,,"5.17% [at 17.1 µM, percent relative to cAMP agonist control]",-5.18% [at 30.8 µM],15.1% [at 30.8 µM]
O=C(CCCCCl)Nc1c2c(nc3ccccc13)CCC2,inactive,inactive,,inactive,,,"1.22% [at 17.1 µM, percent relative to cAMP agonist control]",-8.13% [at 30.8 µM],-2.96% [at 30.8 µM]
N#C/C(=C(/O)CCl)c1nc2c(s1)CCc1ccccc1-2,6.75 µM (active),inactive,inactive,inactive,inactive,inactive,,,
COc1ccc(/C=C\c2onc(C)c2S(=O)(=O)N2CCC(C(=O)NCCC(C)C)CC2)cc1,inactive,inactive,,inactive,,,"8.7% [at 17.1 µM, percent relative to cAMP agonist control]",-14.8% [at 30.8 µM],19.1% [at 30.8 µM]
